Test results: PubChem BioAssay (NCI)
This is part of a sample that, as a whole, favours compounds with a hit. Of some 83,000 tested, about 20% had one in any assay.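 Interpretation: 100, growth as untreated; towards 0, rising growth inhibition; 0, no net growth; 0 to -100, cell death. Compounds scoring below 10 were considered active.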 Unmarked numbers belong to inactive results. The source made the active and inactive calls.

What was measured:
Experiment in all cases: NCI-60 one-dose screen, 48 h (100 = growth as untreated, 0 = no growth, -100 = all killed)
Conditions in all cases: 10 µM unless noted
HT29 colon = test system: HT29 colon
SNB-19 CNS = test system: SNB-19 CNS
PC-3 prostate = test system: PC-3 prostate
UACC-62 melanoma = test system: UACC-62 melanoma
LOX IMVI melanoma = test system: LOX IMVI melanoma
SK-MEL-28 melanoma = test system: SK-MEL-28 melanoma
SK-MEL-2 melanoma = test system: SK-MEL-2 melanoma
SNB-75 CNS = test system: SNB-75 CNS
U251 CNS = test system: U251 CNS
SK-MEL-5 melanoma = test system: SK-MEL-5 melanoma

Row | SMILES | growth (HT29 colon) | growth (SNB-19 CNS) | growth (PC-3 prostate) | growth (UACC-62 melanoma) | growth (LOX IMVI melanoma) | growth (SK-MEL-28 melanoma) | growth (SK-MEL-2 melanoma) | growth (SNB-75 CNS) [%] | growth (U251 CNS) | growth (SK-MEL-5 melanoma)
1 | CN1C(=O)C(=Cc2cn(Cc3ccccc3)c3ccc(Br)cc23)C(=O)N(C)C1=O | 101% | 98.6% | 89.1% | 73.3% | 102% | 113% | 107% | – | – | –
2 | COc1cccc2c1O/C(=C\c1c([N+](=O)[O-])ncn1C)C2=O | – | 106% | -29.8% (active) | 109% | 85.2% | 106% | 97.6% | 101 | 97.4% | 102%
3 | CCCCCCCCCCCCCCCCCC1=NC(C)(C)CN1CCO | -44.7% (active) | 38.2% | -52.4% (active) | -77.1% (active) | -67% (active) | -78% (active) | -66.2% (active) | – | -57.9% (active) | -65.3% (active)
4 | COc1ccc(-c2c(-c3cc(OC)c(OC)c(OC)c3)noc2N)cc1 | – | 38.7% | 21.8% | 43.9% | 17.6% | 58.6% | 72.6% | 52.7 | 22.2% | -60.7% (active)
5 | COc1cc(C2C=C(c3ccc(C)cc3)Nc3nc(SC)[nH]c(=O)c32)ccc1Oc1ccnc2cc(Cl)ccc12 (configuration not stated) | 65.3% | 71.7% | 60.2% | 61.5% | 79.9% | 97% | 78.9% | – | 80.1% | 63.1%
6 | COc1ccc(-c2c(N)noc2-c2cc(OC)c3c(c2)OCCO3)cc1 | 8.42% (active) | 46.2% | 26.8% | 32.7% | 19.6% | – | 49.9% | – | 25.5% | -21.3% (active)
7 | COc1ccc(C2=NN(C(=O)c3cc(OC)c(OC)c(OC)c3)C(c3ccc(C#N)cc3)C2)cc1OC (configuration not stated) | -8.4% (active) | – | 31.4% | 43.6% | 33.6% | – | 35.6% | – | 21.5% | 17.7%
8 | c1cncc(CNc2ccccc2-c2nnc(Nc3ccc4c(c3)OCO4)o2)c1 | 8.59% (active) | 38.7% | 27.9% | 3.81% (active) | 8.28% (active) | – | 65.8% | – | 23% | -4.21% (active)
9 | CCC(C)CC(CC)NCCN1CCN(C(CC)CC(C)CC)C1=S (configuration not stated) | -24.6% (active) | 47.1% | 33.4% | 23.9% | -0.0423% (active) | 20.3% | 94.1% | – | 25.2% | –
10 | COC1=CC(c2ccc[nH]2)=N/C1=C\c1[nH]c(C)c(C(=O)CCC(=O)Oc2ccc3c(c2)CCC2C3CC[C@]3(C)C(=O)CC[C@@H]23)c1C (some centres not stated) | 26.8% | 95.4% | 60.6% | 65% | – | 97.3% | 91.3% | – | 53% | 78%
11 | C[n+]1ccc(Nc2ccc(NC(=O)c3ccc(Nc4cc[n+](C)c5ccc(N)cc45)cc3)cc2)cc1 | – | 100% | 90.1% | 89.2% | 103% | 116% | 71.5% | 97.2 | 92% | 90.4%
12 | Clc1ncn[nH]1 | – | 102% | 101% | 99.7% | 102% | 103% | 99.4% | 83.6 | 98.2% | 111%
13 | COC(=O)C[C@@H]1CC=CC(=O)/C1=C(O)/C=C/c1ccccc1 | -65.3% (active) | 2.77% (active) | 3.43% (active) | -67.5% (active) | -93.3% (active) | -35.5% (active) | -22% (active) | – | -67.4% (active) | -97.8% (active)
14 | Nc1nc(SCC2(CCl)COC2)c2[nH]cnc2n1 | 99.2% | 99.2% | 93.5% | 96.2% | 95.8% | 103% | 97.1% | – | 101% | –
15 | CC(C)[O-].CC(C)[O-].CN(CCN(C)Cc1cc(F)cc(F)c1[O-])Cc1cc(F)cc(F)c1[O-].[Ti+4] | -25.7% (active) | – | 15.9% | -22.8% (active) | -39% (active) | -23.3% (active) | -52% (active) | – | 4.7% (active) | –
16 | O=C1/C(=C/c2ccc([N+](=O)[O-])o2)Oc2ccc(Br)cc21 | – | 105% | 91.3% | 34.8% | 5.15% (active) | 70.8% | 56.6% | 85.5 | 93.6% | 82.5%
17 | O=C1C[C@@H]2/C(=C(O)\C=C\c3ccccc3)C(=O)C=C[C@@H]2O1 | -53.2% (active) | 58.7% | 37.8% | -50.7% (active) | -68% (active) | -23.7% (active) | -35% (active) | – | 1.95% (active) | 39.7%
18 | Cc1ccc2c(c1)O/C(=C\c1ccc([N+](=O)[O-])o1)C2=O | – | 93.4% | -61.2% (active) | 51.5% | 4.66% (active) | 83.3% | 79.2% | 84.3 | 68.3% | 76.9%
19 | CN=C(NC)N/N=C(C)\C=N\NC(=NC)NC | 104% | 99.4% | 94.8% | 97.5% | 109% | 110% | 117% | – | 98.8% | –
20 | CCCn1cnc2c1c(=O)n(CCCCC(C)=O)c(=O)n2C | 95.8% | 120% | 99.2% | 104% | 98.2% | 114% | 108% | – | 95.5% | 104%
21 | Cc1c(C(N)=O)sc2c1C(=O)N(Cc1ccccc1)C1=NN=C(c3ccc(Cl)cc3)CN12 | 34.9% | 52.8% | – | – | 17.2% | 72.8% | 66.8% | – | 29.9% | 57%
22 | CCCCCCCC/C=C/CCCCCCCC1=NC(C)(C)CN1CCO | -42.1% (active) | 60.5% | 22.8% | -64.4% (active) | -74.6% (active) | -68.4% (active) | -44.4% (active) | – | -35.5% (active) | 3.21% (active)
23 | S=C(Nc1ccc(C2=NCCN2)cc1)Nc1ccc(C2=NCCN2)cc1 | – | 105% | 100% | 107% | 96.7% | 110% | 111% | 110 | 97.9% | 96.6%
24 | COc1ccc(-c2cc(Cc3cccs3)c(=O)n(Cn3ccc4ccccc43)n2)cc1 | – | 102% | – | 87.7% | 96.5% | 114% | – | 92.6 | 104% | 104%
25 | COC(=O)CCC1=C(CC(=O)OC)C(C)=N/C1=C\c1[nH]c(-c2ccc[nH]2)cc1OC | – | 69.3% | – | -4.87% (active) | -48.3% (active) | 56.9% | – | 12.9 | 26.5% | -22.7% (active)
